The structures appear in SMILES notation. Records with an inconclusive call do not appear. The source made the active and inactive calls. How the source made its calls: active means hit-call score of the fitted dose curve at least 0.9, where 1 is the maximum; inconclusive means response in the unintended direction; inactive means score below 0.9.

The assay is described as follows: ATG_M_19_EcoTox2: Attagene TRANS-FACTORIAL EcoTox-2 HepG2 Assay for M19 Transcription Factor (Internal Marker). On the procedure: ATG_EcoTox2 is a cell-based, multiplexed assay created by modifying the existing Attagene TRANS-FACTORIAL system to include a panel of nuclear receptors from some or all the following species: human (Homo sapiens), african clawed frog (Xenopus laevis), rainbow trout (Oncorhynchus mykiss), japanese medaka (Oryzias latipes), and zebrafish (Danio rerio). The ECOTOX2-FACTORIAL format uses HepG2, a human liver cell line, with measurements taken at 24 hours after chemical dosing in a 24-well plate. ATG_M_19_EcoTox2 is one of 29 assay components calculated in the ATG_EcoTox2 assay. It is designed to make measurements of mRNA induction, a form of inducible reporter, as detected with fluorescence intensity signals by Reverse transcription polymerase chain reaction (RT-PCR) and Capillary electrophoresis technology.The assay endpoint ATG_M_19_EcoTox2 was analyzed in the positive analysis fitting direction relative to DMSO as the negative control and baseline of activity. Using a type of inducible reporter, measures of mRNA for gain-of-signal activity can be used to understand the background control at the transcription factor-level as they relate to the gene. Furthermore, this assay endpoint can be referred to as a secondary readout, because this assay has produced multiple assay endpoints where this one serves a background control function. To generalize the intended target to other relatable targets, this assay endpoint is annotated to the background measurement intended target family, where the subfamily is internal marker.
Human liver HepG2 cells are transiently transfected with multiple reporter transcription units (MRTUs) in 6-well plates using FuGene 6 reagent (Roche; 3 ml FuGene/1 mg DNA). The MRTU constructs are regulated by a cis-regulating element (promoter). Each RTU expresses a GAL4-UAS that regulates the transcription of a nearby target reporter gene sequence. A major difference between the CIS and TRANS system is that in CIS activities of endogenous TFs are measured, whereas the TRANS assay evaluates changes in activities of exogenous, chimeric NR-Gal4 proteins. […] At the end of 24 hour incubation, total RNA was isolated using TriZol reagent (Invitrogen). The isolated RNA is then reverse-transcribed using oligo(dT) primer and Mo-MLV reverse transcriptase (Invitrogen) with DNAse I (Ambion) treatment for 30 min. The one-tenth of the produced cDNA was amplified by PCR using Taq DNA polymerase (Invitrogen) and two reporter sequence-specific primers. […] The fragments were purified using Qiaquick PCR columns (Qiagen), analyzed on an ABI 3130xL genetic analyzer (Applied Biosystems) with peak positions identified by using a set of X-rhodamine (ROX)-labeled MapMarker1000 molecular weight standards (BioVentures). […]
On to `CC(C)(Oc1ccc(Cl)cc1)C(=O)O`, for which the result was inactive. Next, `Cc1ccc(C)c(OCCCC(C)(C)C(=O)O)c1`: “inactive”.

For `C[C@@H]1C[C@H]2[C@@H]3CCC4=CC(=O)C=C[C@]4(C)[C@@]3(F)[C@@H](O)C[C@]2(C)[C@@]1(O)C(=O)COP(=O)(O)O`, the compound was classed as inactive. Next, `CC(C)(Oc1ccc(CCNC(=O)c2ccc(Cl)cc2)cc1)C(=O)O`: “inactive”.

The values are drawn from PubChem BioAssay AID2284360 (EPA ToxCast).
